Laboratory results as given in PubChem BioAssay (Tox21).
Where “and” joins values, the source holds several entries; their conditions need not be identical. Identical values can stand only once. Records with an inconclusive call do not appear. Where a structure was tested more than once in an assay, its records may differ in their call. Calls of active or inactive are those of the source. Calls follow the shape of the full dose curve.

What follows are compounds tested against Acetylcholinesterase (Homo sapiens) (UniProt P22303) (assay: Acetylcholinesterase (AChE) small molecule antagonists: colormetric cell-based qHTS assay (AID 1347395; also: nearly all actives have a fitted effect of over 30% in size)). Settings: SH-SY5Y cells AChE activity, colorimetric (Ellman); series mostly up to 115 µM; activity, negative = inhibition: at the top concentration.
Sequence of Acetylcholinesterase (Homo sapiens) (P22303 whole entry, looked up): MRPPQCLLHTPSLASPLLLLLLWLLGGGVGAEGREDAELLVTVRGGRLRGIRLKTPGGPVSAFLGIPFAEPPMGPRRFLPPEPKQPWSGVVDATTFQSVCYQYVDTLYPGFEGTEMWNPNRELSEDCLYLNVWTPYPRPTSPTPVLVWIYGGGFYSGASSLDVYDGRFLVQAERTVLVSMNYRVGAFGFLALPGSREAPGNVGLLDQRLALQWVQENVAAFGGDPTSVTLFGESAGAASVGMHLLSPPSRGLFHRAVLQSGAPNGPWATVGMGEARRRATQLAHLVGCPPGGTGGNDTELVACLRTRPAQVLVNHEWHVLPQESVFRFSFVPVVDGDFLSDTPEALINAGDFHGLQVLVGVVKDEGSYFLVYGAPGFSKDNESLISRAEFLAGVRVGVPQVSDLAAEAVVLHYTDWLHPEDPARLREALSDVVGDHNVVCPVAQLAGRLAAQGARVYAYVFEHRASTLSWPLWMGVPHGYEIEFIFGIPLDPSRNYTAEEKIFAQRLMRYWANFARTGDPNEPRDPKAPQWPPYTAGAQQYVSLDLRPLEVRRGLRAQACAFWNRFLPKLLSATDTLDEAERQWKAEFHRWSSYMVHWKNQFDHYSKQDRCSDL
In short: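 After overnight attachment at 37 C, SH-SY5Y cells get 30 min compound exposure; detection cocktail (acetylthiocholine, DTNB) then incubates 90 min at 37 C, and absorbance reflects AChE-generated thiocholine.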
% is scaled to controls: 0 for no effect and ±100 for the full control effect; potency is read from the fitted curve at half-maximal effect.

Row | Structure (SMILES) | Potency | activity, negative = inhibition
1 | NC(=NCCCCCCN=C(N)/N=C(\N)Nc1ccc(Cl)cc1)/N=C(\N)Nc1ccc(Cl)cc1 | 56.1 µM (active) and 62.9 µM (active) and inactive | –
2 | C/C(=C\c1ccc(C(=O)O)cc1)c1ccc2c(c1)C(C)(C)CCC2(C)C | – | 4.67% [at 52.9 µM] (inactive)
3 | CCCCCCCCCCCCc1ccccc1O | inactive | –
4 | CC(C=O)Cc1ccc(C(C)C)cc1 (centres undefined) | – | -1.68% (inactive)
5 | CCc1cc(Cc2cc(CC)cc(C(C)(C)C)c2O)c(O)c(C(C)(C)C)c1 | – | 0% (inactive)
6 | Cc1ccc(C(=O)O)cc1 | – | 0.177% (inactive)
7 | CN(C)c1ccc(C(=N)c2ccc(N(C)C)cc2)cc1 | 7.01 µM (active) and inactive | –
8 | CN1CCC[C@@H]1c1cccnc1 | – | -2.48% [at 52.9 µM] (inactive)
9 | CC1(C)C(=O)N(Cl)C(=O)N1Cl | inactive | –
10 | OCC(CO)(CO)CO | inactive | –
11 | CC(Cl)C(Cl)Cl (centres undefined) | – | -7.7% (inactive)
12 | O=C(O)CCCCCC(=O)O | – | 1.8% (inactive)
13 | Oc1ccc2c(c1)-c1ccccc1C2 | – | 0.852% (inactive)
14 | C[C@]12CCC(=O)C=C1CC[C@@H]1[C@@H]2CC[C@@]2(C)[C@H]1CC[C@]2(O)C(=O)CO | – | -1.59% [at 52.9 µM] (inactive)
15 | CCN(CCC#N)c1ccccc1 | – | -9.06% (inactive)
16 | Nc1c(CC(=O)O)cccc1C(=O)c1ccc(Br)cc1 | – | 3.84% [at 52.9 µM] (inactive)
17 | CN1CCC(=C2c3ccccc3CCc3cccnc32)CC1 | – | -4.48% [at 52.9 µM] (inactive)
18 | O=c1[nH]c(=O)c2cn[nH]c2[nH]1 | – | 10.9% (inactive)
19 | NC(=S)Nc1cccc2ccccc12 | – | -0.35% [at 10.5 µM] (inactive)
